Reference: PubChem BioAssay (EPA / NIEHS)
Results filed as inconclusive are left out. Activity calls are given as the source filed them. The calls were made as follows, unless noted: active = hit-call score of the fitted dose curve at least 0.9, where 1 is the maximum; inconclusive = response in the unintended direction; inactive = score below 0.9.

Tests used:
[1] = ATG_TCF_b_cat_CIS: Attagene CIS-FACTORIAL HepG2 Assay for human T-Cell-Factor with beta-catenin (TCF/b-cat) (AID 2282965; active = hit-call score of the fitted dose curve at least 0.9, where 1 is the maximum; inactive = score below 0.9); details: HepG2 TCF/beta-catenin cis-reporter transcription, actives raise or lower the signal
Outline: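 Endogenous TCF/LEF activity read as reporter transcript level via RT-PCR and capillary electrophoresis fluorescence in transfected HepG2, 24 h exposure; gain or loss of signal fitted against DMSO controls.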

[2] = ATG_TAL_CIS: Attagene CIS-FACTORIAL HepG2 Assay for human TAL Basal Promoter (AID 2282966; active = hit-call score of the fitted dose curve at least 0.9, where 1 is the maximum; inactive = score below 0.9;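 also: background control endpoint measuring basal TAL promoter reporter mRNA not a specific factor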); details: HepG2 Attagene cis-factorial TAL promoter reporter; actives raise or lower the signal
Outline: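 Readout: reporter mRNA, fluorescence by CE. System: HepG2, transient multi-reporter transfection, endogenous TF activity. Exposure: 24 h. Analysis: bidirectional, DMSO-normalized; background control.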

[3] = ATG_TGFb_CIS: Attagene CIS-FACTORIAL HepG2 Assay for human Transforming Growth Factor (TGF) (AID 2282967; active = hit-call score of the fitted dose curve at least 0.9, where 1 is the maximum; inactive = score below 0.9); details: HepG2 Attagene CIS TGFb reporter, mRNA transcription; actives raise or lower the signal
Outline: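 HepG2 cells transiently transfected with cis-promoter-driven multiplexed reporter units; 24 h compound exposure. Reporter mRNA measured by RT-PCR, 6-FAM labeling, HpaI digestion and capillary electrophoresis; bidirectional fit versus DMSO baseline.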

[4] = ATG_VDRE_CIS: Attagene CIS-FACTORIAL HepG2 Assay for human Vitamin D Receptor Element (VDRE) (AID 2282968; active = hit-call score of the fitted dose curve at least 0.9, where 1 is the maximum; inactive = score below 0.9); details: HepG2 VDRE cis-reporter transcription, actives raise or lower the signal
Outline: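 Reporter mRNA induction, quantified by capillary electrophoresis of fluorescently labelled RT-PCR products, was read 24 h after dosing HepG2 cells carrying transiently transfected cis-regulated reporter units; gain or loss relative to DMSO.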

[5] = biological target: Estrogen receptor (Homo sapiens) (UniProt P03372); assay: ATG_ERa_TRANS: Attagene TRANS-FACTORIAL HepG2 Assay for human Estrogen Receptor alpha (ERa) (AID 2282970); details: HepG2 Attagene TRANS ERa GAL4 reporter, mRNA
Outline: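 Transactivation via ERa-Gal4 chimera in HepG2; 24 hour incubation; reporter mRNA detected by fluorescence RT-PCR and capillary electrophoresis.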

[6] = biological target: X-box-binding protein 1 (Homo sapiens) (UniProt P17861); assay: ATG_Xbp1_CIS: Attagene CIS-FACTORIAL HepG2 Assay for human X-box Binding Protein 1 (XBP1) (AID 2282972; active = hit-call score of the fitted dose curve at least 0.9, where 1 is the maximum; inactive = score below 0.9); details: HepG2 XBP1 cis-element reporter, Attagene multiplex; actives raise or lower the signal
Outline: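 Fluorescence-labelled cDNA fragments from reporter transcripts, separated by capillary electrophoresis, give the signal. Source: HepG2 cells transfected with promoter-driven reporter units, harvested 24 h post-dose. DMSO served as reference for bidirectional curve fitting.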

[7] = ATG_Hpa5_TRANS: Attagene TRANS-FACTORIAL HepG2 Assay for human GAL4-Hpa5 Hepatocyte Transcription Factor Basal Promoter (AID 2282975); details: HepG2 Attagene GAL4-Hpa5 transcription reporter;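 also: hits are increases in reporter mRNA over DMSO baseline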
Outline: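 Basal-promoter GAL4 background control within the HepG2 trans-factorial panel of transiently transfected reporter units. Reporter mRNA is measured 24 h after dosing by RT-PCR and capillary electrophoresis, fitted for gain of signal versus DMSO.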

[8] = biological target: Estrogen-related receptor gamma (Homo sapiens) (UniProt P62508); assay: ATG_ERRg_TRANS: Attagene TRANS-FACTORIAL HepG2 Assay for human Estrogen-Related Receptor gamma (ERRg) (AID 2282977); details: HepG2 Attagene TRANS reporter, ERRg transactivation;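 also: hits increase reporter signal over DMSO so potencies reflect activators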
Outline: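 HepG2 cells transiently transfected with multiplexed GAL4-UAS reporter units driven by chimeric NR-Gal4 proteins; 24 h exposure. Reporter mRNA quantified by RT-PCR, fluorescent labelling, HpaI digestion and capillary electrophoresis; gain of signal vs DMSO.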

[9] = biological target: Oxysterols receptor LXR-beta (Homo sapiens) (UniProt P55055); assay: ATG_LXRb_TRANS: Attagene TRANS-FACTORIAL HepG2 Assay for human Liver X Receptor beta (LXRb) (AID 2282981); details: HepG2 Attagene TRANS GAL4-LXRb reporter, mRNA
Outline: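 Transient transfection HepG2 (multiplexed RTUs, GAL4-UAS); NR-Gal4 chimera; 24 h exposure; RNA → RT-PCR → 6-FAM primer extension → HpaI → CE; increase vs DMSO.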

[10] = ATG_M_06_TRANS: Attagene TRANS-FACTORIAL HepG2 Assay for M06 Transcription Factor (Internal Marker) (AID 2282983); details: HepG2 Attagene TRANS M06 internal marker reporter
Outline: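 Measured by capillary electrophoresis of fluorescently labelled RT-PCR products, this endpoint reflects reporter mRNA in HepG2 cells harbouring exogenous NR-GAL4 reporter constructs after 24 h exposure, with DMSO as baseline.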

[11] = biological target: Glucocorticoid receptor (Homo sapiens) (UniProt P04150); assay: ATG_GR_TRANS: Attagene TRANS-FACTORIAL HepG2 Assay for human Glucocorticoid Receptor (GR) (AID 2282978); details: HepG2 Attagene TRANS GR reporter, mRNA transcription;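 also: activators score as hits since higher reporter transcript over DMSO is fitted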
Outline: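 Exogenous NR-GAL4 fusion activity was assessed through induced GAL4-UAS reporter transcripts in transfected human HepG2 cells, quantified after 24 h by RT-PCR and fluorescent capillary electrophoresis with DMSO as baseline.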

[12] = biological target: Hepatocyte nuclear factor 4-alpha (Homo sapiens) (UniProt P41235); assay: ATG_HNF4a_TRANS: Attagene TRANS-FACTORIAL HepG2 Assay for human Hepatocyte Nuclear Factor 4 alpha (HNF4a) (AID 2282982); details: HepG2 HNF4a transactivation reporter, mRNA readout
Outline: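 Readout is fluorescent reporter-transcript fragments resolved by capillary electrophoresis after RT-PCR from HepG2 cells dosed for 24 h. Cells carried transfected GAL4-UAS reporter constructs measuring exogenous NR-GAL4 chimera activity; DMSO served as baseline.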

[13] = ATG_M_32_TRANS: Attagene TRANS-FACTORIAL HepG2 Assay for M32 Transcription Factor (Internal Marker) (AID 2282984); details: HepG2 Attagene TRANS M32 internal marker reporter
Outline: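 Measures reporter mRNA induction in human HepG2 liver cells after 24 h chemical treatment. Transcripts from transiently transfected GAL4-UAS reporter units are amplified, fluorescently labelled and sized by capillary electrophoresis; gain of signal relative to DMSO.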

[14] = biological target: Nuclear receptor subfamily 1 group I member 3 (Homo sapiens) (UniProt Q14994); assay: ATG_CAR_TRANS: Attagene TRANS-FACTORIAL HepG2 Assay for human Constitutive Androstane Receptor (CAR) (AID 2282969); details: HepG2 Attagene TRANS-FACTORIAL CAR reporter;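 also: activators raise reporter mRNA above DMSO so AC50 marks induction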
Outline: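 Readout is reporter mRNA induction, quantified by fluorescent primer extension and capillary electrophoresis after RT-PCR. Cells were HepG2 transiently carrying chimeric NR-Gal4 constructs with GAL4-UAS reporters, treated for 24 h; activity scored upward from DMSO.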

[15] = biological target: Steroid hormone receptor ERR1 (Homo sapiens) (UniProt P11474); assay: ATG_ERRa_TRANS: Attagene TRANS-FACTORIAL HepG2 Assay for human Estrogen-Related Receptor alpha (ERRa) (AID 2282971); details: HepG2 Attagene TRANS reporter, ERRa transactivation
Outline: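 HepG2 cells were transiently transfected with multiple GAL4-UAS reporter units, then dosed with compound for 24 h. Total RNA was reverse-transcribed, reporter cDNA PCR-amplified and fluorescently labelled, and fragments resolved by capillary electrophoresis; induction was compared with DMSO.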

[16] = ATG_M_19_TRANS: Attagene TRANS-FACTORIAL HepG2 Assay for M19 Transcription Factor (Internal Marker) (AID 2282974); details: HepG2 Attagene TRANS-FACTORIAL M19 internal marker reporter
Outline: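 Using RT-PCR and capillary electrophoresis, reporter mRNA from transiently transfected human HepG2 cells was quantified following 24 h exposure; activity was fitted in the positive direction against DMSO.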

[17] = ATG_GAL4_TRANS: Attagene TRANS-FACTORIAL HepG2 Assay for GAL4 (Internal Marker) (AID 2282976); details: HepG2 Attagene TRANS GAL4 internal marker reporter
Outline: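 Fluorescence from capillary electrophoresis of labelled RT-PCR products quantifies reporter mRNA induction after 24 h dosing of HepG2 cells carrying transfected GAL4-UAS reporter transcription units. Vehicle DMSO serves as baseline.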

[18] = biological target: Bile acid receptor (Homo sapiens) (UniProt Q96RI1); assay: ATG_FXR_TRANS: Attagene TRANS-FACTORIAL HepG2 Assay for Farnesoid X Receptor (FXR) (AID 2282979); details: HepG2 Attagene TRANS FXR-GAL4 reporter transcription;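 also: hits raise reporter mRNA above DMSO so AC50 marks FXR activation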
Outline: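 Chimeric FXR-GAL4 activity in transiently transfected human HepG2 liver cells is scored as induction of reporter mRNA after 24 h of dosing. Detection uses RT-PCR with fluorescent labelling and capillary electrophoresis, with DMSO serving as baseline.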

Measured: AC50

Chain of Glucocorticoid receptor (Homo sapiens) (P04150 whole entry, looked up, the tested form may be a part): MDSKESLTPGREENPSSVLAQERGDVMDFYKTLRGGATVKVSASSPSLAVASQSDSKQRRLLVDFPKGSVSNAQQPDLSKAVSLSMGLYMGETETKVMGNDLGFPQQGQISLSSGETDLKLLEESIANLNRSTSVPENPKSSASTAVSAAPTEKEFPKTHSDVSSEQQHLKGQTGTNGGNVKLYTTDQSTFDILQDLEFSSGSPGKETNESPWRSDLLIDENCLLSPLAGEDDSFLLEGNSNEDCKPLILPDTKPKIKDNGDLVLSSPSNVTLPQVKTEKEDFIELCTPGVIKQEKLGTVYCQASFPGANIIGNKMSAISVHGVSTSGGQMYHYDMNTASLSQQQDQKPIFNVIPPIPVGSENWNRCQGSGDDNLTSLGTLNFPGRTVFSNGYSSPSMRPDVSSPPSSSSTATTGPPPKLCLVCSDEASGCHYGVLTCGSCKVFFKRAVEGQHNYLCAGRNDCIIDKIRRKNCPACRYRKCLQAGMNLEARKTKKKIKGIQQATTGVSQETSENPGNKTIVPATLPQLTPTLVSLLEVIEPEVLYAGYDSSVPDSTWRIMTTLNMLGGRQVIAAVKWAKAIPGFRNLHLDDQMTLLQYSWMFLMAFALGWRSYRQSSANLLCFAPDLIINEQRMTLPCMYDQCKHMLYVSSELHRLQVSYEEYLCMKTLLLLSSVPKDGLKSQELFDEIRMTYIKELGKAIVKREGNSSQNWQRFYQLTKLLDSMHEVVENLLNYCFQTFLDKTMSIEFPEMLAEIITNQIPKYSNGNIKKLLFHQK
Chain of Estrogen-related receptor gamma (Homo sapiens) (P62508 whole entry, looked up, the tested form may be a part): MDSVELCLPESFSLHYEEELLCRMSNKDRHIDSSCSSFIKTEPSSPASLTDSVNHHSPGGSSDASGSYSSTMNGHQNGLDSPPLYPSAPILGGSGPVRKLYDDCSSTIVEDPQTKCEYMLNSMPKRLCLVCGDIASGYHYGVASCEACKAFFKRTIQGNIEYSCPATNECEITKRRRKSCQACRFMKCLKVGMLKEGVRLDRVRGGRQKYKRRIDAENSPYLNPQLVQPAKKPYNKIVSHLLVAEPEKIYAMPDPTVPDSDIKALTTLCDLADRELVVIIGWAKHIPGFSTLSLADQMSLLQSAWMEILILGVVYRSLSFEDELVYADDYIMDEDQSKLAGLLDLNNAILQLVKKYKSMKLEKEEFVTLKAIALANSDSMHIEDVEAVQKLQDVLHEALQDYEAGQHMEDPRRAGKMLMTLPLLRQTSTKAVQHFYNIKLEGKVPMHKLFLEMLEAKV
Chain of Oxysterols receptor LXR-beta (Homo sapiens) (P55055 whole entry, looked up, the tested form may be a part): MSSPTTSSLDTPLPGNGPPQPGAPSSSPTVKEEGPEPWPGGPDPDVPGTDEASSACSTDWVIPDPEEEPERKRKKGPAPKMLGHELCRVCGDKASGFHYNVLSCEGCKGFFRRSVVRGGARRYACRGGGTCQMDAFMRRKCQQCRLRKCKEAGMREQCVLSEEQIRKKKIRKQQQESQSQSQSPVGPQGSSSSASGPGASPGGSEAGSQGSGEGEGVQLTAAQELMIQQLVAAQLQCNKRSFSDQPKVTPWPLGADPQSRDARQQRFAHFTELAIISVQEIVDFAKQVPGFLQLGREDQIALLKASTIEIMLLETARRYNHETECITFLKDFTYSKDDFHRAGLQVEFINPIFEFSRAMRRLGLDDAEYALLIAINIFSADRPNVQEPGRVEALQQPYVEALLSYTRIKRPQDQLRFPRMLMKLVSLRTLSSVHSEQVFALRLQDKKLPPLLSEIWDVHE
Chain of Steroid hormone receptor ERR1 (Homo sapiens) (P11474 whole entry, looked up, the tested form may be a part): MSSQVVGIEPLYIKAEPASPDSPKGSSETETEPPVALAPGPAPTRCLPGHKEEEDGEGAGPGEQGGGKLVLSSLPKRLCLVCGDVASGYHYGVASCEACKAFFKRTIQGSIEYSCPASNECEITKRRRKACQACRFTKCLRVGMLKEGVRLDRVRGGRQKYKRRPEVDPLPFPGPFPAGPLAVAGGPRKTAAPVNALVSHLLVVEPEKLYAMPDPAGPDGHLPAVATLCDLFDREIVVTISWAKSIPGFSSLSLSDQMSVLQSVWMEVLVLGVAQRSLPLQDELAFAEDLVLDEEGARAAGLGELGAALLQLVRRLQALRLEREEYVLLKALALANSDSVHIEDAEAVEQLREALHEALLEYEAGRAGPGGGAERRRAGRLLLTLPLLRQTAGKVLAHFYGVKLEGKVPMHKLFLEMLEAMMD
Chain of Hepatocyte nuclear factor 4-alpha (Homo sapiens) (P41235 whole entry, looked up, the tested form may be a part): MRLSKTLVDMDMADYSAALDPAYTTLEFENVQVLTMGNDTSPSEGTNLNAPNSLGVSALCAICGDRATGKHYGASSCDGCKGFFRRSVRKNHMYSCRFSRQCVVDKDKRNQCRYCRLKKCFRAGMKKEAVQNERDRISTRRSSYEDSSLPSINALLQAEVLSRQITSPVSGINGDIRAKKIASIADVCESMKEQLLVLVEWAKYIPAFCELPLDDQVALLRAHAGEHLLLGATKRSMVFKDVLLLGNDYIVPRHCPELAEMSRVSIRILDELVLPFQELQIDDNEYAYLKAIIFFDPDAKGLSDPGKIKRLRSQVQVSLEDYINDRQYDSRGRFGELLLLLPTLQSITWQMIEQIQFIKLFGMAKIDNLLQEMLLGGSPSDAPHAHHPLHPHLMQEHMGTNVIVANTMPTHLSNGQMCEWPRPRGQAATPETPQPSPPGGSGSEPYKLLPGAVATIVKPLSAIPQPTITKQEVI
Chain of X-box-binding protein 1 (Homo sapiens) (P17861 whole entry, looked up, the tested form may be a part): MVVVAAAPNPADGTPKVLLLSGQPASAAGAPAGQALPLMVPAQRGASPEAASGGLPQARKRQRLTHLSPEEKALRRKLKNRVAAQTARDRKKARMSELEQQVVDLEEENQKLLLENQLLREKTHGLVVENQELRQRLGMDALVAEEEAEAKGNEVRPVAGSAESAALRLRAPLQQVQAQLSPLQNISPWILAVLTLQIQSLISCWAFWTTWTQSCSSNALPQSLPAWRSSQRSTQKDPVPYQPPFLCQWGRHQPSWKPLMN
Chain of Estrogen receptor (Homo sapiens) (P03372 whole entry, looked up, the tested form may be a part): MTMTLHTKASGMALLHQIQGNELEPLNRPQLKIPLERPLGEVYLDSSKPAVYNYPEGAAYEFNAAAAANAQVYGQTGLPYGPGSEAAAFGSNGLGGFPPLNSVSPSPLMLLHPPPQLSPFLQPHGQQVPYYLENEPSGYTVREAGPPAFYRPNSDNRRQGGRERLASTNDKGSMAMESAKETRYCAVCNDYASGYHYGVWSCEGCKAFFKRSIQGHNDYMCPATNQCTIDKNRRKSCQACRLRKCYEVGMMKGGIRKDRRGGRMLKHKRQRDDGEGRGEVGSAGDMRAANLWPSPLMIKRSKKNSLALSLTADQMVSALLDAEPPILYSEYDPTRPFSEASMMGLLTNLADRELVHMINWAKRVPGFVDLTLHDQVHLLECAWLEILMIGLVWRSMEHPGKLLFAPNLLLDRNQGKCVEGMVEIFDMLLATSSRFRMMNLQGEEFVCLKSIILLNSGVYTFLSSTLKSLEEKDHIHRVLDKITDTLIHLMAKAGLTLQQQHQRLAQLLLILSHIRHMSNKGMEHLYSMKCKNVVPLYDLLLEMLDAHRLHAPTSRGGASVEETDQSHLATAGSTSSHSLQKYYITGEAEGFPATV
Chain of Nuclear receptor subfamily 1 group I member 3 (Homo sapiens) (Q14994 whole entry, looked up, the tested form may be a part): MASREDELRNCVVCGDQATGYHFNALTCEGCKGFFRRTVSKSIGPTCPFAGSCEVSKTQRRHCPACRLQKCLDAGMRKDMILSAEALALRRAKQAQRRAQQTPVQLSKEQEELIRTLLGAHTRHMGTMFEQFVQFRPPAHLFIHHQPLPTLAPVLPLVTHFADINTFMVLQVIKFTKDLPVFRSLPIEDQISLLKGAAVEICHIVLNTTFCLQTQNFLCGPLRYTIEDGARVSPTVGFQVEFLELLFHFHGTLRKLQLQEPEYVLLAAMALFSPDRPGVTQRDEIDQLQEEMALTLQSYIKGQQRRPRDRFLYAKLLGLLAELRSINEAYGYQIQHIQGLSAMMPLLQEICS
Chain of Bile acid receptor (Homo sapiens) (Q96RI1 whole entry, looked up, the tested form may be a part): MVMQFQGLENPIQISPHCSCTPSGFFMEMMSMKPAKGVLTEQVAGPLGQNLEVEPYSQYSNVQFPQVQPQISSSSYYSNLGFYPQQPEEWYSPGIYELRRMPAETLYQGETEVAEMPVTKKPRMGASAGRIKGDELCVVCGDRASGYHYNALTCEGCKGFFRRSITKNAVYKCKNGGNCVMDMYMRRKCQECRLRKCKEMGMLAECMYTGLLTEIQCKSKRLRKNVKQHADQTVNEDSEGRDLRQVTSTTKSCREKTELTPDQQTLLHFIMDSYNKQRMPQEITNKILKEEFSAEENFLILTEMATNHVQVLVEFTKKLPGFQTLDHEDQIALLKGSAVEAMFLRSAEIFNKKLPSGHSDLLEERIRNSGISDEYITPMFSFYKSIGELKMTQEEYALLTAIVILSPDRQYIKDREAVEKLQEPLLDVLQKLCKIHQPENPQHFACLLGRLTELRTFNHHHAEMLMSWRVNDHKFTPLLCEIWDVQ

COP(=O)(OC)O/C(C)=C/C(=O)N(C)C
inactive: [1] | [2] | [3] | [4] | [5] | [6] | [7] | [8] | [9] | [10]

CCOP(=S)(OCC)Oc1nc(Cl)n(C(C)C)n1
active: [4] 5.61 µM | [5] 29.9 µM | [9] 16.4 µM
inactive: [1] | [2] | [3] | [6] | [7] | [11] | [12] | [10] | [13]

C=C(C)CN(CC)c1c([N+](=O)[O-])cc(C(F)(F)F)cc1[N+](=O)[O-]
inactive: [1] | [3] | [14] | [15] | [6] | [16] | [7] | [17] | [11] | [10]
active: [4] 25.1 µM | [5] 30.7 µM

COC(=O)c1c(C(F)F)nc(C(F)(F)F)c(C2=NCCS2)c1CC(C)C
inactive: [1] | [3] | [14] | [15] | [6] | [16] | [7] | [8] | [9] | [12] | [10] | [13]
active: [4] 0.879 µM | [5] 19.6 µM

CS(=O)(=O)c1ccc(C(=O)C2C(=O)CCCC2=O)c([N+](=O)[O-])c1
inactive: [1] | [2] | [3] | [4] | [6] | [7] | [11] | [18] | [9] | [12] | [10] | [13]

CCNC(=O)NC(=O)C(C#N)=NOC
inactive: [1] | [2] | [3] | [4] | [14] | [5] | [15] | [6] | [16] | [8] | [9] | [12]

CCN(CC)c1nc(C)cc(OP(=S)(OC)OC)n1
inactive: [1] | [2] | [3] | [14] | [16] | [7] | [9] | [12] | [13]
active: [4] 25.4 µM | [5] 15.5 µM | [6] 50 µM

Cn1c(-c2ccccc2)cc(-c2ccccc2)[n+]1C
inactive: [1] | [2] | [3] | [4] | [5] | [15] | [6] | [16] | [9] | [12] | [13]

COP(=S)(OC)Oc1ccc([N+](=O)[O-])c(C)c1
active: [4] 34.1 µM | [5] 17.9 µM | [6] 50 µM
inactive: [1] | [2] | [3] | [14] | [15] | [16] | [17] | [8] | [11] | [18] | [9] | [12] | [10] | [13]
